We go through 36 compounds from PubChem BioAssay (NCATS).

Molecules are shown by their SMILES. Inconclusive results are not listed. Where a call stands in place of a potency, no number is given. Active and inactive are the calls of the source. Calls come from the whole dose curve; as a rule, active = well fitted inhibition curve with a large enough effect; inconclusive = small, poorly fitted or top-dose-only effect; inactive = no such curve, though single readings can be large or run the other way.
Potency is the fitted concentration of half-maximal effect.

The first assay concerns Zika virus NS2B-NS3 protease (unlinked complex). Put plainly: Primary screen GU Rhodamine qHTS for Zika virus inhibitors: Unlinked NS2B-NS3 protease assay (AID 1347159). Note: nearly all actives have a fitted effect of over 60% in size. To be noted: Recombinant ZIKV NS2B-NS3 protease, Rhodamine110 substrate fluorescence; series mostly up to 107 µM. The procedure, abridged: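 A qHTS format was used, with compound concentrations ranging up to 114 microM. Each compound was preincubated with 25 nM NS2B-NS3 protease, and the substrate was then added at 1.5 microM. Curves were fitted with a 4-parameter Hill model.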
(In qHTS, concentration-response curves come from the screen itself.)
On to `COC1CC(O[C@H]2CC[C@]3(C=O)C4CC[C@]5(C)[C@@H](C6=CC(=O)OC6)CC[C@]5(O)[C@@H]4CC[C@]3(O)C2)OC(C)C1O[C@@H]1O[C@H](CO)[C@@H](O)[C@H](O)[C@H]1O` (stereo not given in full), for which the Potency entry is “inactive”. On the same count and under the same terms, under `CCN1C[C@]2(OC(=O)c3ccccc3NC(C)=O)CC[C@H](OC)[C@@]34[C@@H]2C[C@@H]([C@@H]13)[C@@]1(O)C[C@H](OC)[C@H]2C[C@@H]4[C@]1(O)[C@H]2OC` stands “inactive”.

For `CC(C)(C)c1cc(C(C)(C)C)c2c(c1)C(O)(C(F)(F)F)C(=O)O2` (stereo not given), the Potency was 7.94 µM (active).

Consider `C=C1[C@@H]2CC[C@@]3(C)[C@H](c4ccoc4)OC(=O)C[C@]13O[C@H]1CC(=O)C(C)(C)[C@H](C(OC(C)=O)C(=O)OC)[C@]12C` (stereo not given in full), for which the Potency entry is “inactive”.

The next assay deals with Zika virus NS2B-NS3 protease (linked construct). In words: Primary screen NINDS Rhodamine qHTS for Zika virus inhibitors (AID 1347160). Note: nearly all actives have a fitted effect of over 55% in size. The settings on record: purified NS2B-NS3 protease, Rhodamine110 substrate fluorescence; series mostly up to 57.1 µM. The procedure, abridged:
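Kinetic fluorescence (Ex 480 nm, Em 540 nm) over 15 min with 1.5 microM Rhodamine110 peptide and 25 nM linked protease.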
Turning to `C=CC(C)(O)CC/C=C(\C)C(=O)O[C@H]1[C@H](O)[C@@H](CO)O[C@@H](OC(=O)[C@]23CCC(C)(C)CC2C2=CCC4[C@@]5(C)CC[C@H](O[C@@H]6O[C@H](CO[C@@H]7OC[C@H](O)[C@H](O)[C@H]7O[C@@H]7OC[C@@H](O)[C@H](O)[C@H]7O)[C@@H](O)[C@H](O)[C@H]6O)C(C)(C)C5CC[C@@]4(C)[C@]2(C)CC3)[C@@H]1OC1OC(C)C(O[C@@H]2OC[C@@H](O)[C@H](O[C@@H]3OC[C@@H](O)[C@H](O)[C@H]3O)[C@H]2O)C(O)C1O` (stereo not given in full), the activity change, negative = inhibition is 33.2% [at 10.7 µM] (inactive).

As to `CN1C(=O)c2ccccc2NC(=O)[C@]12O[C@@H]2c1ccccc1`, the Potency entry was “inactive”.

For `CN[C@H]1[C@H](O)[C@H](O[C@@H]2[C@@H](O)[C@H](O[C@H]3O[C@H]([C@H](C)O)[C@@H](O)[C@H](O)[C@H]3N)[C@@H](N)C[C@H]2N)OC[C@@]1(C)O`, the Potency entry was “inactive”. Regarding `CC(C)[C@@H](CN1CC[C@@](C)(c2cccc(O)c2)[C@@H](C)C1)NC(=O)[C@H]1Cc2ccc(O)cc2CN1`, the Potency result was “inactive”. As for `CCN1C[C@]2(COC(=O)c3ccccc3N3C(=O)C[C@H](C)C3=O)CC[C@H](OC)[C@@]34[C@@H]5C[C@H]6[C@H](OC)[C@@H]5[C@](O)(C[C@@H]6OC)[C@](O)([C@@H](OC)[C@H]23)[C@@H]14`, the Potency result was “inactive”. For the compound `CC(CCc1ccc(O)cc1)O[C@@H]1O[C@H](CO[C@H]2OC[C@](O)(CO)[C@H]2O)[C@@H](O)[C@H](O)[C@H]1O` (stereo not given in full), the Potency entry was “inactive”. Turning to `CC12CCC3C(CCC4(O)CC(O)CCC34C=O)C1(O)CCC2C1=CC(=O)OC1` (stereo not given), the Potency entry is “inactive”. For `O=C(O)c1ccnc2cc(C(OCCN3CCCCC3)c3ccccc3Cl)[nH]c12` (stereo not given), the Potency entry was “inactive”.

As to `COC(=O)N1CCN(C(=O)Cc2ccc(Cl)c(Cl)c2)[C@@H](CN2CCCC2)C1`, the Potency result is “inactive”. For the compound `Cn1ncnc1COc1nn2c(-c3c(F)cccc3F)nnc2cc1C1CCC1`, the Potency entry was “inactive”. For `CN1[C@H]2C[C@H](OC(=O)[C@H](CO)c3ccccc3)C[C@@H]1[C@@H](O)C2`, the Potency entry is “inactive”. As for `COc1cc(C(=O)O[C@H]2[C@@H]3C=CO[C@@H](O[C@@H]4O[C@H](CO)[C@@H](O)[C@H](O)[C@H]4O)[C@@H]3[C@@]3(CO)O[C@@H]23)ccc1O`, the Potency entry is “inactive”. With `CC(C)=C1CC[C@]23CO[C@H](C2)[C@@](O)(C(=O)O)CCC13` (stereo not given in full), the Potency entry was “inactive”.

In the case of `COC(=O)[C@@]12C(=O)C(C)C(=O)[C@]1(C)C(C)=C[C@H]1[C@]3(C=O)CC[C@H](OC(C)=O)C(C)(C)[C@H]3CC[C@@]12C` (stereo not given in full), the Potency entry is “inactive”.

On to `COC1=CC(=O)O[C@@H](/C=C/c2ccccc2)C1`, for which the Potency entry is “inactive”. As to `Oc1ccc2c3c1O[C@H]1[C@H](N(CCCl)CCCl)CC[C@@]4(O)[C@@H](C2)N(CC2CC2)CC[C@]314`, the outcome was “inactive [at 10.7 µM]”. Consider `N#C[C@@H](O[C@@H]1O[C@H](CO[C@@H]2O[C@H](CO)[C@@H](O)[C@H](O)[C@H]2O)[C@@H](O)[C@H](O)[C@H]1O)c1ccccc1`, for which the Potency result was “inactive”. Still for that read-out and setting: the same measure for `C[C@]12CC[C@@H](O)C[C@H]1CC[C@@H]1[C@@H]2CC[C@]2(C)C(=O)CC[C@@H]12`: “inactive”.

Regarding `CCCCCCn1c(=O)c(C(=O)Nc2ccc(C(=O)OCCC)cc2)c(O)c2ccccc21`, the outcome was “inactive [at 10.7 µM]”. Take `C[C@@](O)(COc1ccc(C#N)cc1)C(=O)Nc1ccc(C#N)c(C(F)(F)F)c1`: the Potency result is “inactive”.

For the compound `CC(C)(O)[C@H]1O[C@H]2CC[C@@]3(C)[C@@](O)(CC[C@H]4Cc5c([nH]c6ccccc56)[C@@]43C)C2=CC1=O`, the Potency result was “inactive”.

On to `COc1ccccc1CN[C@H]1C2CCN(CC2)[C@H]1C(c1ccccc1)c1ccccc1`, for which the Potency entry was “inactive”. In the case of `OC1(c2ccc(Cl)cc2)c2ccccc2C2=NCCN21` (stereo not given), the Potency result was “inactive”. In the case of `C1=C2CCCN[C@H]2[C@@H]2C[C@H]1[C@H]1CCCCN1C2`, the Potency result was “inactive”. In the case of `Clc1ccc(N2C[C@H]3CC[C@@H](C2)N3)nn1`, the Potency entry was “inactive”. For `CC(=O)OC1CC(O)C(C)(C)C2CC(OC(C)=O)C3(C)C(CCC4(C)C(c5ccoc5)C(=O)C5OC543)C12C` (stereo not given), the Potency entry is “inactive”.

`CN1C(=O)c2ccccc2NC(=O)C1Cc1ccccc1` (stereo not given): the Potency result was “inactive”. Take `COC1CC(O[C@H]2CC[C@@]3(C)C(=CCC4C3C(O)[C@@H](O)[C@]3(C)[C@@H](C(C)=O)CC[C@]43O)C2)OC(C)C1OC1CC(OC)C(OC2OC(C)C(O)C(O)C2O)C(C)O1` (stereo not given in full): the Potency entry is “inactive”. In the case of `Cc1cc(C(=O)CN2CCCC2)c(C)n1-c1ccc(F)cc1`, the Potency result is “inactive”. Consider `CN(C(=O)Cc1ccccc1)C(CN1CCCC1)c1ccccc1` (stereo not given), for which the Potency entry was “inactive”.

As to `CCC(C)(C#N)O[C@@H]1O[C@H](CO)[C@@H](O)[C@H](O)[C@H]1O` (stereo not given in full), the Potency entry is “inactive”. Take `CCOc1ccccc1-n1c(C(C)N2CCN(C(=O)COc3ccc(Cl)cc3)CC2)nc2ccccc2c1=O` (stereo not given): the Potency result was “inactive”.

As for `COC1CC(O[C@H]2CC[C@]3(C=O)C4CC[C@]5(C)[C@@H](C6=CC(=O)OC6)CC[C@]5(O)[C@@H]4CC[C@]3(O)C2)OC(C)C1O[C@@H]1O[C@H](CO)[C@@H](O)[C@H](O)[C@H]1O` (stereo not given in full), the Potency result was “inactive”. Same read-out and setting: the same measure for `CCN1C[C@]2(OC(=O)c3ccccc3NC(C)=O)CC[C@H](OC)[C@@]34[C@@H]2C[C@@H]([C@@H]13)[C@@]1(O)C[C@H](OC)[C@H]2C[C@@H]4[C@]1(O)[C@H]2OC`: “inactive”; for `CC(C)(C)c1cc(C(C)(C)C)c2c(c1)C(O)(C(F)(F)F)C(=O)O2` (stereo not given): 12.6 µM (active); for `C=C1[C@@H]2CC[C@@]3(C)[C@H](c4ccoc4)OC(=O)C[C@]13O[C@H]1CC(=O)C(C)(C)[C@H](C(OC(C)=O)C(=O)OC)[C@]12C` (stereo not given in full): “inactive”.
